High-throughput results (PubChem)
In the library only some 6.7% were active in any assay of this set; here they are far more common.
Tcruzi prolif = T. cruzi intracellular proliferation inhibitors, primary screen, cell-based, beta-gal Tulahuen parasites, NIH3T3 host, luminescence; T. cruzi beta-gal in NIH3T3, GalScreen luminescence, 90 h; inhibition, % at 8.34 µM; 5.9% of 77,000 active;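 active = mean inhibition above about 93%, with at least 55% of replicates each passing it, limit read from the data, passing the limit was not always enough; inconclusive = only one of those two conditions holds; inactive = neither condition holds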
C diff HTS = C. difficile growth inhibitors, primary screen, HTS; Clostridium difficile clinical isolate growth, OD600, 24 h; hits give low values; growth activity, negative = inhibition, % at 16 µg/mL (by protocol); 0.25% of 86,000 active;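 active = mean growth activity at or below -80% and every replicate also at or below -80%; inconclusive = mean at or below -80% but some replicate above -80%; inactive = mean growth activity above -80%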;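 also: 0% = DMSO wells and -100% = levofloxacin 16 µg/mL wells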
Pf Dd2 growth = P. falciparum Dd2 growth inhibitors, primary screen, SYBR Green fluorescence, single dose replicates. 72 h; hits give low values. activity change, % at 10 µM. 2.3% of 94,000 active; in the data active = activity change below about -80%; inconclusive = no clear call, values can overlap the other calls
Numbers without * were called inactive; ? = inconclusive; nt = no result shown; ! = not active in a repeat.

SMILES	Tcruzi prolif	C diff HTS	Pf Dd2 growth
Cc1noc(C)c1S(=O)(=O)Nc1ccc2c(c1)CC(=O)N([C@H](C)CO)C[C@@H](C)[C@@H](CN(C)Cc1ccc(C(=O)Nc3ccccc3N)cc1)O2	nt	13.8	-88.5*
C[C@@H](NC(=O)[C@H]1[C@H](CO)[C@H]2Cn3c(cccc3=O)[C@H]2N1CC1CCCCC1)c1ccccc1	nt	9.8	-20.7
CO[C@@H]1CN(C)C(=O)c2ccc(NS(=O)(=O)c3ccccc3Cl)cc2OC[C@H](C)NC[C@@H]1C	24.8	1.4	27.0
C[C@@H]1CN([C@@H](C)CO)C(=O)c2cc(NC(=O)Cc3cn(C)c4ccccc34)ccc2O[C@@H]1CN(C)Cc1ccncc1	30.3	-8.6	-14.2
C[C@H](CO)N1C[C@H](C)[C@H](CN(C)C(=O)Cc2ccccc2)OCc2ccccc2-c2c(n(C)c3ccccc23)C1=O	2.9	-5.0	-72.9
COCC(=O)N1CCC2(CC1)CN(Cc1cccc(OC)c1)[C@@H](CO)c1[nH]c3cc(OC)ccc3c12	nt	3.4	-91.6*
C/C=C/c1ccc2c(c1)[C@@H]1[C@@H](CCN1C(=O)Cc1ccncc1)[C@@H](CO)N2C	67.3	1.1	26.2
C[C@@H]1CN([C@@H](C)CO)C(=O)Cc2cc(NC(=O)CCC(F)(F)F)ccc2O[C@@H]1CN(C)Cc1ccc2c(c1)OCO2	32.4	-5.2	0.9
COCC(=O)Nc1ccc2c(c1)OC[C@@H](C)N(Cc1cccnc1)C[C@@H](C)[C@H](OC)CN(C)C2=O	nt	-0.5	0.5
C[C@@H]1CN([C@H](C)CO)S(=O)(=O)c2ccc(C#Cc3cccc(F)c3)cc2O[C@@H]1CN(C)C	-81.0	5.2	-61.6
COCC(=O)Nc1ccc2c(c1)OC[C@@H](C)N(Cc1ccccc1OC)C[C@@H](C)[C@@H](OC)CN(C)C2=O	23.7	nt	nt
Cc1ccc(S(=O)(=O)N(C)C[C@H]2Oc3cc(C#Cc4ccncc4)ccc3S(=O)(=O)N([C@H](C)CO)C[C@@H]2C)cc1	45.1	1.7	-81.3*
C[C@@H]1CN([C@H](C)CO)C(=O)Cc2cc(NS(=O)(=O)c3cn(C)cn3)ccc2O[C@@H]1CN(C)Cc1ccc(Cl)c(Cl)c1	43.1	-8.7	-2.5
COc1ccc(CN2C[C@H](C)[C@@H](OC)CN(C)C(=O)c3cc(NC(=O)c4nc5ccccc5s4)ccc3OC[C@H]2C)cc1	nt	nt	-75.0
C[C@H](CO)N1C[C@H](C)[C@@H](CN(C)Cc2ccccc2)Oc2c(NC(=O)Nc3ccccc3)cccc2C1=O	42.8	-23.0	-17.5
C[C@@H]1CN([C@H](C)CO)C(=O)c2cc(NS(=O)(=O)c3ccc(F)cc3)ccc2O[C@@H](C)CCCCO[C@H]1CN(C)C(=O)Nc1ccc(F)cc1	29.6	0.2	-36.7
COc1ccc2c3c([nH]c2c1)[C@@H](CO)N(Cc1ccccc1F)CC31CCN(C(=O)C2CC2)CC1	nt	2.2	-85.3*
O=S(=O)(c1ccccc1)N1C[C@@H]2N[C@H](C1)C2c1ccc(-c2ccc(F)cc2)cc1 (stereo partly specified)	nt	9.0	-84.5*!
O=C(N[C@H]1CC[C@@H](CCn2cc(-c3ccccn3)nn2)O[C@@H]1CO)c1cccnc1	-36.5	7.4	-4.6
COc1ccc2c3c([nH]c2c1)[C@@H](CO)N(S(=O)(=O)c1cn(C)cn1)CC31CCN(CC2CCCC2)CC1	nt	1.7	-41.1
COc1cccc(CNC(=O)[C@H]2[C@H](CO)[C@H]3Cn4c(cccc4=O)[C@@H]2N3C(=O)C2CCCC2)c1	nt	-1.2	-81.5*
CC(C)CC#Cc1ccc2c(c1)O[C@H](CN(C)Cc1ccc3c(c1)OCO3)[C@@H](C)CN([C@H](C)CO)S2(=O)=O	nt	12.0	-74.2
C[C@H]1CN([C@@H](C)CO)S(=O)(=O)c2ccc(-c3cccc(F)c3)cc2O[C@H]1CN(C)CC1CC1	62.4	6.5	-71.3
Cc1ccc(S(=O)(=O)Nc2ccc3c(c2)C(=O)N([C@@H](C)CO)C[C@H](C)[C@H](CN(C)C(=O)Nc2ccc(C(F)(F)F)cc2)OCCCC[C@H](C)O3)cc1	nt	-2.6	-27.6
O=C(C[C@H]1C=C[C@H](NC(=O)Cc2ccccn2)[C@H](CO)O1)NCCCN1CCOCC1	-29.8	nt	16.8
SMILES	Tcruzi prolif	C diff HTS	Pf Dd2 growth
COc1ccc(NC(=O)N(C)C[C@H]2OCCCC[C@H](C)Oc3ccc(NC(=O)Nc4cccc5ccccc45)cc3C(=O)N([C@H](C)CO)C[C@H]2C)cc1	-22.8	2.7	-85.5*
C[C@@H]1CN([C@H](C)CO)C(=O)Cc2cc(NS(=O)(=O)c3ccc(Cl)cc3)ccc2O[C@H]1CN(C)C(=O)Nc1cccc2ccccc12	9.8	-0.7	-31.2
COc1ccc(CNC(=O)C[C@@H]2C=C[C@@H](NC(=O)Nc3ccc4c(c3)OCO4)[C@H](CO)O2)cc1	13.8	1.8	25.6
CCC(=O)N1CCC2(CC1)CN(S(=O)(=O)c1ccccc1)[C@@H](CO)c1[nH]c3cc(OC)ccc3c12	nt	-17.5	-91.6*
Cc1noc(C)c1S(=O)(=O)Nc1ccc2c(c1)CC(=O)N([C@@H](C)CO)C[C@@H](C)[C@@H](CN(C)Cc1ccc(C(=O)Nc3ccccc3N)cc1)O2	nt	-1.2	-92.6*
O=C(C1CC1)N1C[C@@H]2N[C@H](C1)C2c1ccc(-c2cccc(F)c2)cc1 (stereo partly specified)	nt	0.9	-81.4*!
COc1ccc(S(=O)(=O)Nc2ccc3c(c2)C(=O)N([C@@H](C)CO)C[C@H](C)[C@@H](CN(C)C(=O)c2ccccc2)OCCCC[C@@H](C)O3)cc1	5.0	-4.5	-89.2*
CCc1csc(N2[C@H](C#N)[C@H](c3ccc(-c4cccc(F)c4)cc3)[C@@H]2CO)n1	91.8	6.6	-39.9
C[C@@H]1CN([C@H](C)CO)S(=O)(=O)c2ccc(C#C[C@@H](C)O)cc2O[C@H]1CN(C)C(=O)Nc1ccccc1	76.8	-1.7	-92.2*
COc1ccc2c3c([nH]c2c1)[C@H](CO)N(S(=O)(=O)c1cn(C)cn1)CC31CCN(CC2CCCCC2)CC1	nt	-10.7	-84.9*
Cc1ccc(S(=O)(=O)N(C)C[C@H]2OCCCC[C@@H](C)Oc3ccc(NC(=O)Nc4ccc(C(F)(F)F)cc4)cc3C(=O)N([C@@H](C)CO)C[C@@H]2C)cc1	nt	0.6	-79.1
CN1[C@@H]2c3ccc(-c4ccccc4F)c(=O)n3C[C@@H]2[C@@H](CO)[C@@H]1C(=O)NCc1ccncc1	-1.8	1.1	4.7
N#Cc1cccc(-c2ccc([C@H]3[C@H](CO)N4CCCCN(S(=O)(=O)c5ccccc5)C[C@@H]34)cc2)c1	88.2	-1.0	11.9
C[C@@H]1CN([C@@H](C)CO)C(=O)c2cc(NC(=O)Nc3ccc(F)cc3)ccc2O[C@H]1CN(C)C(=O)Nc1ccc2c(c1)OCO2	7.6	4.2	-6.8
O=C(C[C@H]1CC[C@@H]2[C@H](COC[C@H](O)CN2S(=O)(=O)c2cccc(F)c2)O1)NC1CCC1	52.3	7.9	35.2
Cc1noc(C)c1S(=O)(=O)N(C)C[C@H]1Oc2ccc(NC(=O)Cc3ccccc3)cc2CC(=O)N([C@@H](C)CO)C[C@@H]1C	34.1	-6.6	-14.2
CCCc1cn(CC[C@H]2CC[C@H](NS(=O)(=O)c3ccc(-c4ccccc4)cc3)[C@@H](CO)O2)nn1	-31.5	2.0	-88.9*
C[C@H](CO)N1C[C@H](C)[C@H](CN(C)S(=O)(=O)c2cccc(F)c2)OCc2ccccc2-c2c(n(C)c3ccccc23)C1=O	nt	-0.6	-90.9*
